Calls of active or inactive are those of the source. Unless noted, the rule behind the calls is not given here.
Legend:
[1] = compound effects on lung adenocarcinoma cell viability – A549, calcein-AM fluorescence, 48 h, basal, profiling panel (AID 1162); settings: higher = more signal; note: test concentration not given here
[2] = compound effects on differentiated 3T3-L1 adipocyte viability – cell-based, 3T3-L1 adipocytes, calcein-AM fluorescence, 48 h, basal, profiling panel (AID 1163); settings: 3T3-L1 adipocytes viability, higher = more signal; note: test concentration not given here
[3] = compound effects on hepatocellular carcinoma cell viability – HepG2, calcein-AM fluorescence, 48 h, basal, profiling panel (AID 1164); settings: higher = more signal; note: test concentration not given here
[4] = compound effects on multiple myeloma cell viability – MM1S, calcein-AM fluorescence, 48 h, basal, profiling panel (AID 1165); settings: higher = more signal;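 note: viability of MM1S multiple myeloma cells under basal unstimulated conditions; test concentration not given here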
[5] = calcein-AM signal in unstimulated myeloma cells – cell-based, calcein-AM fluorescence, 48 h, PK04 Diversity Set, profiling panel (AID 1166); settings: RPMI8226 myeloma viability, higher = more signal;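 note: cells grown under basal conditions without added stimulus; test concentration not given here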
[6] = JC-1 mitochondrial signal, unstimulated HepG2 cells – cell-based, JC-1 fluorescence, 24 h, 100 nL compound, profiling panel (AID 1167); settings: HepG2 mitochondrial potential, higher = more signal; note: test concentration not given here
[7] = JC-1 mitochondrial signal, unstimulated adipocytes – cell-based, JC-1 fluorescence, 3T3-L1 adipocytes, 24 h, 100 nL compound, profiling panel (AID 1168); settings: JC-1 mitochondrial fluorescence, higher = more signal, called active from +8 up or from −8 down; note: test concentration not given here
[8] = JC-1 mitochondrial signal, unstimulated myeloma cells – cell-based, JC-1 fluorescence, RPMI8226, 24 h, 100 nL compound, profiling panel (AID 1169); settings: JC-1 mitochondrial potential fluorescence, higher = more signal; note: test concentration not given here
[9] = JC-1 mitochondrial signal, unstimulated MM1S myeloma – cell-based, JC-1 fluorescence, 24 h, 100 nL compound, profiling panel (AID 1170); settings: MM1S mitochondrial potential, higher = more signal; note: test concentration not given here
[10] = resazurin metabolic signal in A549 cells – cell-based, resazurin fluorescence, 24 h, PK04 Diversity Set, profiling panel (AID 1171); settings: A549 viability, higher = more signal, called active from +8 up or from −8 down; note: test concentration not given here
[11] = resazurin metabolic signal in HepG2 cells – cell-based, resazurin fluorescence, 24 h, PK04 Diversity Set, profiling panel (AID 1172); settings: HepG2 viability, higher = more signal; note: test concentration not given here
[12] = budding yeast growth changes without added modifier – OD600, strain BY4716, 24 h, basal condition, primary screen (AID 1173); settings: S. cerevisiae BY4716 growth, OD600, 24 h; higher = more signal, called active from +8 up or from −8 down
[13] = viability profiling in MM1S myeloma cells – cell-based, resazurin fluorescence, basal, 24 h, PK04 Diversity Set, profiling panel (AID 1174); settings: higher = more signal, called active from +8 up or from −8 down; note: test concentration not given here
[14] = target: Dihydroorotate dehydrogenase (quinone), mitochondrial (Plasmodium falciparum (isolate 3D7)) (UniProt Q08210); experiment: inhibition of P. falciparum DHODH – biochemical, C-terminal His tag, absorbance 600 nm, primary screen (AID 1175); settings: PfDHODH enzyme, DCIP absorbance 600 nm; higher = more signal, called active from +8 up or from −8 down;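 note: recombinant parasite enzyme with a five histidine tag at its C terminus; test concentration not given here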
Chain of Dihydroorotate dehydrogenase (quinone), mitochondrial (Plasmodium falciparum (isolate 3D7)) (Q08210 whole entry, looked up): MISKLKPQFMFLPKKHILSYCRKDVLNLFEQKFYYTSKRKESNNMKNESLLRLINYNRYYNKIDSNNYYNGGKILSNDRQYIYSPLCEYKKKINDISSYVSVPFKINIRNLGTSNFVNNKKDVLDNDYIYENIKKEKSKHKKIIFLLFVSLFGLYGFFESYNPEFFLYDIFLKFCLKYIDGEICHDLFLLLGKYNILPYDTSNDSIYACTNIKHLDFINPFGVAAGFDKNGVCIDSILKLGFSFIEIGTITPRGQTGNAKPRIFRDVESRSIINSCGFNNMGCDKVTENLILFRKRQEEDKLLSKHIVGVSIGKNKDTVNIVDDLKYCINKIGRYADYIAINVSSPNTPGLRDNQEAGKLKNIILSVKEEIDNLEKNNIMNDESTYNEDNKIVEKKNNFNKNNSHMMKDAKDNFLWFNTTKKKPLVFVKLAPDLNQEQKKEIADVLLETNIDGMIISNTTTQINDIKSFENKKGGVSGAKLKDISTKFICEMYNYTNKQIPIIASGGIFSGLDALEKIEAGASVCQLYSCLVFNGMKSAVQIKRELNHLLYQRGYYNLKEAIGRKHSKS

[15] = inhibition of PAO1 biofilm formation – strain PAO1, LB-PBS medium, absorbance 600 nm, primary screen (AID 1176); note: test concentration not given here; settings: P. aeruginosa PAO1 growth/biofilm, A600, 12 h; higher = more signal
[16] = growth modulation of vineyard yeast isolate – strain RM11-1a, OD600, basal, 24 h, primary screen (AID 1177);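 note: cultures grown under basal conditions with no added stressor; test concentration not given here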; settings: S. cerevisiae RM11-1a growth, OD600, 24 h; higher = more signal, called active from +8 up or from −8 down
[17] = growth of efflux-deficient E. coli DRC39 – strain DRC39, OD650, 24 h, E. coli filamentation inducers, primary screen (AID 1178);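 note: growth measured as culture turbidity by optical density at 650 nm; test concentration not given here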; settings: E. coli DRC39 acrAB, higher = more signal, called active from +8 up or from −8 down
[18] = growth of efflux-deficient E. coli DRC39 – strain DRC39, OD650, 48 h, E. coli filamentation inducers, primary screen (AID 1179);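 note: screen aims at cell division blockers that make cells filament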; settings: E. coli DRC39 delta-acrAB growth, higher = more signal, called active from +8 up or from −8 down
[19] = viability profiling in RPMI8226 myeloma cells – cell-based, resazurin fluorescence, basal, 24 h, PK04 Diversity Set, profiling panel (AID 1180); settings: higher = more signal;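 note: RPMI8826 multiple myeloma cell line at 5000 cells per well; test concentration not given here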
[20] = target: E3 ubiquitin-protein ligase XIAP (Homo sapiens) (UniProt P98170); experiment: small molecules binding XIAP protein – biophysical, small-molecule microarray, fluorescence 635 nm, primary screen (AID 1181); settings: higher = more signal;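 note: score merges 667 nm emission and signal to noise over triplicate slides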
Chain of E3 ubiquitin-protein ligase XIAP (Homo sapiens) (P98170 whole entry, looked up): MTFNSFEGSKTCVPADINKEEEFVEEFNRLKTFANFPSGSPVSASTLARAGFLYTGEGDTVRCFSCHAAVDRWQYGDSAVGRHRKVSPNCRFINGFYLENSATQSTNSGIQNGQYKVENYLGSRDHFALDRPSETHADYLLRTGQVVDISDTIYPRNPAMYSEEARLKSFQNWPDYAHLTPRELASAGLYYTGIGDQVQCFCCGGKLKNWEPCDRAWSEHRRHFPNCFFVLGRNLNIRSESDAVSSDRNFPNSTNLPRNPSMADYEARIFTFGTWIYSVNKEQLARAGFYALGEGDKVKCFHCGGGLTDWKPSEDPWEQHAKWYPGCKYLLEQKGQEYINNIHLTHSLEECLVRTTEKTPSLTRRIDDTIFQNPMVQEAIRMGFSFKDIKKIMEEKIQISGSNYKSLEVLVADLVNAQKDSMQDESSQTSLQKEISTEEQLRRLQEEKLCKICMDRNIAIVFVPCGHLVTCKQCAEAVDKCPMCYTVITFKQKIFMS

CCOC(=O)C1=CC[C@@H](c2ccc(OCc3ccccc3)c(OC)c2)N(S(=O)(=O)c2ccc(C)cc2)[C@H]1c1ccc(SC)cc1
z-score [1]: -0.568
z-score [2]: 0.211
z-score [3]: 0.355
z-score [4]: -0.821
z-score [5]: -0.906
z-score [6]: 1.37
z-score [7]: -1.14 (inactive)
z-score [8]: 0.419
z-score [9]: -0.598
z-score [10]: 1.33 (inactive)
z-score [11]: 0.579
z-score [12]: 0.49 (inactive)
z-score [13]: -0.107 (inactive)
composite z-score [14]: -0.322 (inactive)
z-score [15]: 1.64 (inactive)
z-score [16]: -0.759 (inactive)
z-score [17]: -0.286 (inactive)
z-score [18]: -0.361 (inactive)
z-score [19]: -0.455
composite z-score [20]: 0.307

CC(C)(C)N1CC=CC23O[C@@H]4C=CCCOC(=O)C4[C@H]2C(=O)N(CCO)[C@@H]3C1=O (stereo not given in full)
z-score [1]: -0.708
z-score [2]: -0.358
z-score [3]: -0.811
z-score [4]: 0.18
z-score [5]: 0.608
z-score [6]: -0.405
z-score [7]: -1.46 (inactive)
z-score [8]: 0.168
z-score [9]: -0.132
z-score [10]: -0.693 (inactive)
z-score [11]: 0.388
z-score [12]: 0.0947 (inactive)
z-score [13]: -0.512 (inactive)
composite z-score [14]: 0.427 (inactive)
z-score [15]: 0.345 (inactive)
z-score [16]: 0.451 (inactive)
z-score [17]: -1.02 (inactive)
z-score [18]: -1.05 (inactive)
z-score [19]: -1.13
composite z-score [20]: 0.072

C=CCOC(=O)[C@H]1[C@@H]2C(=O)O[C@@H](c3ccccc3)[C@@H](c3ccccc3)N2[C@@H](c2ccc(OCCOC(=O)[C@@H]3C[C@@H]4C(=O)N[C@@H](CCCCNC(C)=O)C(=O)N4[C@@H]3c3ccc(O)cc3)cc2)[C@]12C(=O)Nc1ccc(I)cc12
z-score [1]: -0.34
z-score [2]: 0.522
z-score [3]: -0.786
z-score [4]: -1.6
z-score [5]: -0.957
z-score [6]: -1.03
z-score [7]: 2.24 (inactive)
z-score [8]: -0.744
z-score [9]: -0.888
z-score [10]: -0.389 (inactive)
z-score [11]: -0.634
z-score [12]: 1.46 (inactive)
z-score [13]: -1.77 (inactive)
composite z-score [14]: 0.158 (inactive)
z-score [15]: 1.55 (inactive)
z-score [16]: 0.925 (inactive)
z-score [17]: -0.508 (inactive)
z-score [18]: -1.25 (inactive)
z-score [19]: -0.533
composite z-score [20]: 0.026

NC(=O)NCC#Cc1ccc2c(c1)[C@]1(C(=O)N2)[C@H](C(=O)NC[C@H](O)c2ccccc2)[C@H]2C(=O)O[C@H](c3ccccc3)[C@H](c3ccccc3)N2[C@@H]1c1ccc(OCCO)cc1
z-score [1]: -0.313
z-score [2]: 0.468
z-score [3]: 0.0249
z-score [4]: -0.254
z-score [5]: 1.25
z-score [6]: -2.05
z-score [7]: -0.183 (inactive)
z-score [8]: -1.1
z-score [9]: -0.642
z-score [10]: 0.818 (inactive)
z-score [11]: 0.815
z-score [12]: 1.5 (inactive)
z-score [13]: 0.449 (inactive)
composite z-score [14]: -1.11 (inactive)
z-score [15]: 1.72 (inactive)
z-score [16]: 2.91 (inactive)
z-score [17]: 0.615 (inactive)
z-score [18]: 0.541 (inactive)
z-score [19]: 1.3
composite z-score [20]: 0.11

Cn1cccc1C(O)C1C=CC2C(=O)NC(=O)C2N1Nc1ccc(Cl)cc1Cl (stereo not given)
z-score [1]: -0.924
z-score [2]: -0.457
z-score [3]: -1.5
z-score [4]: -3.45
z-score [5]: -2.24
z-score [6]: -2.72
z-score [7]: -1.36 (inactive)
z-score [8]: -0.929
z-score [9]: 0.234
z-score [10]: -0.299 (inactive)
z-score [11]: -1.75
z-score [12]: -3.53 (inactive)
z-score [13]: -1.86 (inactive)
composite z-score [14]: 0.121 (inactive)
z-score [15]: 1.69 (inactive)
z-score [16]: 0.441 (inactive)
z-score [17]: -1.09 (inactive)
z-score [18]: -1.28 (inactive)
z-score [19]: -1.98
composite z-score [20]: 0.315

CCCCO[C@H]1C[C@H]2C(I)=C[C@@H]1C(=O)[C@]21CO1
z-score [1]: -0.788
z-score [2]: -0.894
z-score [3]: -0.534
z-score [4]: -1.98
z-score [5]: -1.16
z-score [6]: -1.39
z-score [7]: -0.0178 (inactive)
z-score [8]: 0.432
z-score [9]: -0.569
z-score [10]: 0.0651 (inactive)
z-score [11]: -0.0876
z-score [12]: -8.45 (active)
z-score [13]: -0.67 (inactive)
composite z-score [14]: -0.0864 (inactive)
z-score [15]: 0.0481 (inactive)
z-score [16]: -1.31 (inactive)
z-score [17]: -0.814 (inactive)
z-score [18]: -1.05 (inactive)
z-score [19]: -0.0824
composite z-score [20]: -0.255

C[C@@H]1ON(c2ccc(C(=O)OC(C)(C)C)cc2)[C@H](c2ccc(O)cc2)[C@H]1C(=O)N1C(=O)OC[C@H]1Cc1ccccc1
z-score [1]: -1.68
z-score [2]: 0.82
z-score [3]: -4.85
z-score [4]: -3.31
z-score [5]: -4.04
z-score [6]: -3.38
z-score [7]: -0.493 (inactive)
z-score [8]: -0.877
z-score [9]: -2.81
z-score [10]: -1.31 (inactive)
z-score [11]: -1.61
z-score [12]: 0.479 (inactive)
z-score [13]: -1.04 (inactive)
composite z-score [14]: 0.771 (inactive)
z-score [15]: 0.212 (inactive)
z-score [16]: 0.351 (inactive)
z-score [17]: -0.682 (inactive)
z-score [18]: -0.118 (inactive)
z-score [19]: -0.687
composite z-score [20]: -0.13

O=C(NCc1ccccc1)[C@@H]1c2ccccc2C(=O)N(Cc2ccccc2C(F)(F)F)[C@H]1c1ccc(CO)cc1
z-score [1]: 0.369
z-score [2]: 0.275
z-score [3]: 1.53
z-score [4]: 0.0209
z-score [5]: -0.133
z-score [6]: 2.36
z-score [7]: -0.182 (inactive)
z-score [8]: 0.744
z-score [9]: -0.962
z-score [10]: -0.307 (inactive)
z-score [11]: -0.431
z-score [12]: 0.036 (inactive)
z-score [13]: -0.433 (inactive)
composite z-score [14]: 0.154 (inactive)
z-score [15]: 1.19 (inactive)
z-score [16]: 0.0858 (inactive)
z-score [17]: 0.232 (inactive)
z-score [18]: 0.56 (inactive)
z-score [19]: -0.137
composite z-score [20]: -0.107
